Experimental data: PubChem BioAssay (NCI)
Compounds without any hit were thinned out: in the full panel of roughly 83,000, 20% have a hit.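 Compound tested at a single concentration for 48 hours in 96-well plates; a percent growth value below 10 was scored as active.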 Values without a mark were called inactive. Active and inactive are the calls of the source.

Tests used:
Assay in all cases: NCI-60 one-dose screen, 48 h (100 = growth as untreated, 0 = no growth, -100 = all killed)
Details in all cases: 10 µM unless noted
SK-MEL-2 melanoma = system: SK-MEL-2 melanoma
EKVX NSCLC = system: EKVX NSCLC
SN12C renal = system: SN12C renal
UO-31 renal = system: UO-31 renal
TK-10 renal = system: TK-10 renal
ACHN renal = system: ACHN renal
CAKI-1 renal = system: CAKI-1 renal
A498 renal = system: A498 renal
CCRF-CEM leukemia = system: CCRF-CEM leukemia

Row | SMILES | growth (SK-MEL-2 melanoma) | growth (EKVX NSCLC) | growth (SN12C renal) | growth (UO-31 renal) | growth (TK-10 renal) | growth (ACHN renal) | growth (CAKI-1 renal) | growth (A498 renal) | growth (CCRF-CEM leukemia)
1 | Cc1cccc(C)c1N=c1oc2ccc(Cl)cc2nc1-c1ccccc1O | 85.7% | 78.8% | 86.9% | 76.8% | 101% | 90.7% | 90.4% | 95.3% | –
2 | N#C/C(=C\c1cccc(C#N)c1)c1ccccc1 | 112% | 90.7% | 98.9% | 93.3% | 91% | 106% | 96% | 112% | –
3 | COc1cc2cc(Oc3cccc(NC(=O)Nc4cc(C(F)(F)F)cc(C(F)(F)F)c4)c3)c(C)nc2cc1OC | -30.4% (active) | 2.88% (active) | 7.69% (active) | 11.6% | 13.2% | 5.82% (active) | 6.4% (active) | -11.5% (active) | 0.186% (active)
4 | COc1cc(/C=C/C(=O)c2nc3cc(F)ccc3nc2C)cc(OC)c1OC | 64.6% | 201% | 66.1% | 61.1% | 103% | 87.3% | 106% | 98% | -4.9% (active)
5 | COC(=O)C(CC=O)C(=O)C(=O)Nc1cccc(C(F)(F)F)c1 (centres undefined) | 109% | 92.1% | 92.2% | 86.6% | 102% | 105% | 97.7% | 83.4% | –
6 | Cc1ncc(C(=O)Nc2ccc(CN3CCN(C)CC3)c(C(F)(F)F)c2)cc1C#Cc1cnc(N)cc1C#N | -63.8% (active) | 57.5% | -5.62% (active) | -96.8% (active) | -54.7% (active) | -100% (active) | -88.2% (active) | -35.5% (active) | 13.6%
7 | Cn1cc(-c2nc(-c3c[nH]c4c(Cl)nccc34)cs2)c2cc(Br)ccc21 | 87.6% | 74.1% | 88.9% | 84.5% | 86.3% | 76.5% | 92.4% | 72.3% | 74.4%
8 | NS(=O)(=O)c1ccc(CCn2c(SCC(=O)c3ccc(Cl)cc3)nc3ccccc3c2=O)cc1 | 107% | 98.9% | 101% | 84.5% | 97.2% | 99.9% | 89.7% | 99.2% | 97.8%
9 | CC(c1ccccc1)C(C(=O)c1ccccc1)c1ccccc1 (centres undefined) | 85.1% | 98.5% | 88.5% | 119% | 66.2% | 48.9% | 89.2% | 93.3% | –
10 | Cc1cc(Cl)nc(N(CCNc2ccnc3cc(Cl)ccc23)Cc2ccccn2)n1 | 69.5% | 61.4% | 52.6% | 43.2% | 63.3% | 44.9% | 56.1% | 85.8% | 7.95% (active)
11 | COc1ccc(-c2cnc3c(-c4cccc5cnccc45)cnn3c2)cc1 | 75.5% | 96.1% | 58.8% | 52.1% | 65.8% | -1.14% (active) | 61.4% | 44.6% | 59.2%
12 | CC(=O)OC[C@]12CC[C@@H](C(=O)CBr)[C@@H]1[C@H]1CC[C@@H]3[C@@]4(C)CC[C@H](OC(C)=O)C(C)(C)[C@@H]4CC[C@@]3(C)[C@]1(C)CC2 | 92.3% | 107% | 87% | 90.7% | 108% | 98.8% | 77.4% | 121% | -17.4% (active)
13 | O=C(NNc1nc2c(F)cccc2n2cccc12)c1cnccn1 | 48.7% | 18.5% | 34.3% | 8.05% (active) | 48.9% | 4.68% (active) | 17.6% | 54.3% | 10.8%
14 | CCN(c1ccccc1)S(=O)(=O)c1cc([N+](=O)[O-])ccc1Cl | 46.2% | 88.3% | 60.7% | 53.9% | 107% | 79.9% | 48.1% | 71.9% | 52%
15 | COc1ccc2[nH]c(O)c(/C=c3/cc4c(c(-c5ccc(F)cc5)n3)=Nc3ccccc3-4)c2c1 | 103% | 74.1% | 88.6% | 72.5% | 107% | 92.2% | 87% | 70.2% | –
16 | Cc1nc2sccn2c1-c1cn2ccsc2n1 | 98% | 80.5% | 93.6% | 89.7% | 103% | 99.3% | 53.1% | 82.7% | 96.3%
17 | CC[C@]12C=CCN3CC[C@@]4(c5cc(NC(=O)CCC(=O)O[C@H]6CC[C@H]7[C@@H]8CCC9=CC(=O)CC[C@@H]9[C@H]8CC[C@]67C)c(OC)cc5N(C)[C@H]4[C@@](O)(C(=O)OC)[C@@H]1OC(C)=O)[C@@H]32 | 81.9% | 73.4% | 81.5% | 53.6% | 97.4% | 87.2% | 67.8% | 71.6% | 62.7%
18 | Cc1c(C)c([N+](=O)[O-])c(C)c([N+](=O)[O-])c1C | 102% | 103% | 102% | 105% | 102% | 118% | 99.3% | 94.3% | –
19 | COc1cc(CC(=O)n2ncc3ccc(N)cc32)cc(OC)c1OC | 98% | 91.8% | 107% | 70.2% | 108% | 94.9% | 85.9% | 97.4% | 101%
20 | C[C@@H](Nc1ncnc2ccc(-c3cnc(N)nc3)cc12)c1ccc(F)cc1 | 101% | 36.7% | 33.9% | 35.1% | 21.4% | 41.5% | 40.6% | -13.5% (active) | 95.3%
21 | COc1cc(/C=C\c2cc(/C=C\c3ccc(O)c(OC)c3)n(C(=O)COc3ccccc3)n2)ccc1O | -18.7% (active) | 28.1% | 15.7% | 0.475% (active) | 12.7% | 18% | 24.2% | 11.2% | 6.79% (active)
22 | N#CC(C(=O)/C(=N/NC(=O)c1ccccc1O)C(C#N)c1ccccc1)c1ccccc1 (centres undefined) | 68.6% | 76.7% | 52.5% | 29.4% | 69.7% | 31% | 82.5% | 30.9% | –
23 | CC(C)c1ccc(Nc2ccc3c(OCCCN4CCN(C)CC4)cccc3n2)cc1 | 105% | 80.7% | 91.3% | 71.5% | 91% | 80.4% | 64.4% | 77.8% | 30%
24 | COc1ccc2nc(-c3ccc(-c4noc(-c5cc(OC)c(OC)c(OC)c5)n4)cc3)[nH]c2c1 | 99.2% | 91.9% | 80.7% | 108% | 102% | 97.9% | 96.5% | 101% | –
25 | COc1ccc(-c2cnc3c(-c4cccc5ncccc45)cnn3c2)cc1 | 76.1% | 80% | 37.8% | 55.4% | 61.7% | 7.66% (active) | 32.2% | 16.1% | 98.4%
26 | CCCCCCCC(=O)OCC/C=C/C1OC1C1OC(=O)/C=C\C=C\C(=O)N(C(C)=O)C(=O)/C=C(/C)CCC2OC2C1OC(=O)NC(C)=O (centres undefined) | 89.8% | 83.5% | 63.2% | 69% | 37.5% | 29.2% | 71% | 90.7% | –
27 | CCOC(=O)c1cc(C(=O)c2ccc(OC)c(OC)c2)n2c1ccc1ccccc12 | 104% | 76.1% | 83.7% | 58.4% | 154% | 91% | 64.6% | 97.1% | 94%
28 | Oc1ccc(C2c3ccccc3Oc3ccccc32)c2cccnc12 | 27.4% | 20.4% | 22.9% | 4.44% (active) | 39.1% | 7.81% (active) | 0.125% (active) | 36% | –
29 | COC1=CC(=O)c2ccccc2C1=O | 69.3% | 110% | 84.8% | 71.9% | 94% | 75.6% | 95.6% | 107% | –
30 | Cn1cc(-c2csc(-c3c[nH]c4ccccc34)n2)c2ccnc(Cl)c21 | 94.4% | 79.6% | 76.5% | 49.3% | 77.4% | 54.2% | 66.1% | 53.8% | 57.4%
